Test results reported in PubChem BioAssay AID1259319 (Sanford-Burnham Center for Chemical Genomics, 2017).
Screen size: about 3,000 compounds; about 1,800 (60%) were called active.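 The calls were made as follows: active = activation at or above a set limit, or at least 3 SD above the negative control mean; inactive = the rest.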 So high a share suggests a set chosen from earlier hits. Only a sample is shown.

These compounds were tested against Nuclear receptor subfamily 1 group D member 1 (Homo sapiens) (UniProt P20393) (assay: Rev-erbα–DNA interaction modulation, retest – biochemical, FITC-DNA, fluorescence polarization, single point, confirmation (AID 1259319;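 also: 0% = 35 nM protein with DMSO and 100% = 750 nM protein high control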)). Conditions: Rev-erb alpha FITC-DNA binding, 90 min, at 25 µM, stronger effect = higher value.
Nuclear receptor subfamily 1 group D member 1 (Homo sapiens), sequence (P20393 whole entry, looked up): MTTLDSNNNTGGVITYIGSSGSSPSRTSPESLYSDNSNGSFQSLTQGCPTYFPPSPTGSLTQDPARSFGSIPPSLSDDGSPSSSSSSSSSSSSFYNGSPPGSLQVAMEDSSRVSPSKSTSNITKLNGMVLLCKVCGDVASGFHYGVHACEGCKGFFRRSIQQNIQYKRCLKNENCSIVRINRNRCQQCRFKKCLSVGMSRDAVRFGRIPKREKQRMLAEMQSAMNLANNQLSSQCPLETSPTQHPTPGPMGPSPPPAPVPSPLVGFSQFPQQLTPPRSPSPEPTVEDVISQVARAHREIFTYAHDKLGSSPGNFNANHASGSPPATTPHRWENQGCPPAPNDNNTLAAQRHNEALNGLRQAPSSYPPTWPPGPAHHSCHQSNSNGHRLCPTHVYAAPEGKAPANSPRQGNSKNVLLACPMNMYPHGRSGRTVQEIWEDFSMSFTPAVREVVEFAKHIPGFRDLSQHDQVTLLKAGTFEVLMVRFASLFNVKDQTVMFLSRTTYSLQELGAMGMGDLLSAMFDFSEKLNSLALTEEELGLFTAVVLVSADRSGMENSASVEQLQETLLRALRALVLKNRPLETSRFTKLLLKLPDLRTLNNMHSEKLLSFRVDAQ
COc1ccccc1N=Nc1c(O)[nH]c(=S)[nH]c1=O was tested, and the activation was 41% (active).
With COC(=O)CN(CCCl)P1(=O)OCCCN1CCCl (configuration not stated) the activation was -6.07% (inactive).
